# Structures can show the parent of a compound that is named as a salt.
# Experiments:
# Assay in all cases: Euclidean distance of Cell Painting phenotypic profile (signed KS, 77 features) to DMSO centroid (dimensionless distance); 5 or 10 uM (library dependent); higher = stronger phenotypic change vs DMSO (phenoactivity)
# Conditions in all cases: 48 h
# 786-O = test system: 786-O
# How it was run: (§1)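 Five cancer lines and a healthy fibroblast line received library compounds at 10 or 5 uM (library-dependent, 0.1% DMSO final) for 48 h. Stained cells were imaged confocally at 20X (9 fields/well). Harmony extracted 77 features, each scored as a signed Kolmogorov-Smirnov statistic against same-plate vehicle wells. Profiles were plate-position corrected, correlation-weighted and replicate-averaged at the top dose. Phenoactivity is the Euclidean distance from each profile to the median vehicle profile.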
# A549 = test system: A549
# How it was run: as §1
# DU145 = test system: DU145
# How it was run: as §1
# FB = test system: FB
# How it was run: as §1
# OVCAR4 = test system: OVCAR4
# How it was run: as §1
# HEPG2 = test system: HEPG2
# How it was run: as §1
SMILES,Euclidean distance (786-O),Euclidean distance (A549),Euclidean distance (DU145),Euclidean distance (FB),Euclidean distance (OVCAR4),Euclidean distance (HEPG2)
CC(C)c1cnn2c(NCc3ccccc3)cc(NCCCCCCN)nc12,0.657,0.869,0.933,0.961,1.08,–
CCc1c(C(=O)NCCc2ccc(N3CCCCC3)cc2)[nH]c2ccc(Cl)cc12,1.69,1.48,1.01,1.21,1.47,–
CN(C)Cc1cccc(N=C(c2ccccc2)c2c(O)[nH]c3cc(C(=O)N(C)C)ccc23)c1,0.777,0.99,1.08,3.16,1.3,–
COc1cc(NS(=O)(=O)c2ccc(N)cc2)nc(OC)n1 [Sulphadimethoxine],1.31,1.11,1.61,1.62,1.44,–
CCOC(=O)[C@H](CCc1ccccc1)N[C@H]1CCCN2CCC[C@@H](C(=O)O)N2C1=O [Cilazapril Monohydrate],1.14,1.31,0.828,1.03,1.38,–
CNC(=O)CN(CCN(CCN(CC(=O)[O-])CC(=O)NC)CC(=O)[O-])CC(=O)[O-].[Gd+3] [Gadodiamide],0.953,1.55,1.5,0.962,1.1,–
N=c1ccn2c(n1)O[C@H]1[C@H](O)[C@@H](CO)O[C@H]12 [Cyclocytidine HCl],3.43,2.7,2.45,3.66,4.57,–
Clc1ccc(C2(c3ccc(-c4cn[nH]c4)cc3)CCNCC2)cc1,2.95,3.29,3.8,4.67,3.48,–
O=S(=O)(NCCNC/C=C/c1ccc(Br)cc1)c1cccc2cnccc12,2.02,1.32,2.19,1.3,1.89,–
Cc1ccc(Nc2c(F)cccc2Cl)c(CC(=O)O)c1 [Lumiracoxib],1.54,0.989,0.9,1.33,1.36,0.549
NS(=O)(=O)c1cc2c(cc1Cl)NCNS2(=O)=O [Hydrochlorothiazide],1.82,1.08,1.44,1.02,0.927,–
CC(C)C[C@@H](C(=O)N[C@H](C(=O)OC1CCCC1)c1ccccc1)[C@H](O)C(=O)NO [Tosedostat (CHR2797)],0.679,1.35,0.893,1.15,1.27,–
NC(=O)c1ncn([C@@H]2O[C@H](CO)[C@@H](O)[C@H]2O)c1N [Acadesine],1,1.3,0.856,1.35,0.909,–
C[C@@H]1CC(=O)NN=C1c1ccc(NN=C(C#N)C#N)cc1 [Levosimendan],1.83,0.486,1.3,1.44,0.625,0.487
CCCCCCCCCCCCc1ccc(S(=O)(=O)Nc2nncs2)cc1,1.69,1.57,0.932,1.16,1.51,–
NCCCCCC(=O)O,0.84,1.89,2.26,1.67,1.43,–
CCCNC(=O)Nc1ccc(Oc2ncnc3cc(OC)c(OC)cc23)cc1Cl,0.633,0.789,0.916,2.36,1.05,–
CS(=O)(=O)c1cccc(CNc2nc(Nc3ccc4c(c3)CCC(=O)N4)ncc2C(F)(F)F)c1,3.16,2.6,3.07,3.24,1.34,–
Cc1ccc2c(=O)c3cccc(CC(=O)O)c3oc2c1C [DMXAA (Vadimezan)],2.33,0.921,1.14,1.4,1.04,–
Cc1ccc(C(=O)Nc2cccc(C(F)(F)F)c2)cc1Nc1nc(-c2cccnc2)nc2c1cnn2C,3.33,3.93,3.91,1.82,1.46,3.78
O=C(NOCC(O)CO)c1cc(Br)c(F)c(F)c1Nc1ccc(I)cc1F (centres undefined),1.97,2.76,1.78,2.89,1.17,–
CC(C)Cc1ccc(C(C)C(=O)O)cc1 (centres undefined) [Ibuprofen],0.948,0.452,0.996,0.827,0.689,0.86
C[C@@H]1C(=O)O[C@H]2C[C@@]34[C@H]5C[C@@H](C(C)(C)C)[C@]36[C@@H](OC(=O)[C@@H]6O)O[C@@]4(C(=O)O5)[C@]21O [Ginkgolide A],0.788,1.51,1.93,1.46,1.21,–

# Reference: the supplement of paper PMC10127200
